Inconclusive results are not listed. The source made the active and inactive calls. Unless noted, calls follow the shape of the full dose curve.
Legend:
[1] = qHTS assay to identify small molecule agonists of the peroxisome proliferator-activated receptor delta (PPARd) signaling pathway - cell viability counter screen (AID 743211; active = well fitted curve in the direction sought with a large enough effect in the repeat runs; an effect the other way counts as inactive or inconclusive; also: nearly all actives have a fitted effect of over 55% in size)
Summary of the method: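 Following 5 h plating at 37 C and 5% CO2, PPARd UAS-bla HEK293H cells took up test compounds for 17 h. Viability was quantified by luminescence 30 min after CellTiter-Glo addition at room temperature.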

[2] = qHTS assay to identify small molecule antagonists of the peroxisome proliferator-activated receptor delta (PPARd) signaling pathway - cell viability counter screen (AID 743213; active = well fitted curve in the direction sought with a large enough effect in the repeat runs; an effect the other way counts as inactive or inconclusive; also: nearly all actives have a fitted effect of over 50% in size)
Summary of the method: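 Luminescence from CellTiter-Glo, added after the bla read and incubated 30 min at room temperature, gives viability of HEK293H PPARd-bla cells exposed to compounds for 17 h at 37 C with 300 nM L165041.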

[3] = qHTS assay to identify small molecule agonists of the farnesoid-X-receptor (FXR) signaling pathway - cell viability counter screen (AID 743218; active = well fitted curve in the direction sought with a large enough effect in the repeat runs; an effect the other way counts as inactive or inconclusive; also: nearly all actives have a fitted effect of over 45% in size)
Summary of the method: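 HEK 293T FXR-bla cells; 5 h pre-incubation, 16 h compound exposure at 37 C; LiveBLAzer substrate 2 h RT, then CellTiter-Glo 30 min RT, luminescence.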

[4] = qHTS assay to identify small molecule antagonists of the farnesoid-X-receptor (FXR) signaling pathway - cell viability counter screen (AID 743221; active = well fitted cell-killing curve with a large enough effect in the repeat runs, not every such curve was filed as active; also: nearly all actives have a fitted effect of over 50% in size)
Summary of the method: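 Compound effects on cell number were measured as CellTiter-Glo luminescence in HEK 293T cells expressing FXR-UAS-bla, after 16 h at 37 C with 50 uM CDCA (final).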

[5] = qHTS assay to identify small molecule agonists of the NFkB signaling pathway - cell viability counter screen (AID 1159515); also: series mostly up to about 61 µM; nearly all actives have a fitted effect of over 55% in size
Summary of the method: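 Luminescence from CellTiter-Glo (30 min, room temperature) gives viability, measured in the same wells as the beta-lactamase reporter read. Cells were NFkB-bla ME-180, 2,000 per well, treated 5 hr with compounds.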

[6] = qHTS assay to identify small molecule agonists of the endoplasmic reticulum stress response signaling pathway (AID 1159516; active = well fitted activation curve with a large enough effect in the signal ratio in the repeat runs, not every such curve was filed as active; the % refers to the signal ratio)
Summary of the method: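 Read-out is beta-lactamase cleavage of a FRET substrate (405 nm excitation; 460 and 530 nm emissions) in ESRE-bla HeLa cells after a 5 hr compound exposure at 37 C. Substrate incubation ran 2 hr at room temperature.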

[7] = qHTS assay to identify small molecule agonists of the endoplasmic reticulum stress response signaling pathway - cell viability counter screen (AID 1159517);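 also: HeLa cells carrying an ER stress response element beta-lactamase reporter; series mostly up to about 61 µM; nearly all actives have a fitted effect of over 50% in size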
Summary of the method: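 Counter-screen wells were identical to the reporter wells. Cells were plated at 1,500 per well and dosed for 5 hr, then read for luminescence 30 min after CellTiter-Glo addition.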

[8] = qHTS assay to identify small molecule antagonists of the retinoid-related orphan receptor gamma (ROR-gamma) signaling pathway - cell viability counter screen (AID 1159520; active = well fitted curve in the direction sought with a large enough effect in the repeat runs; an effect the other way counts as inactive or inconclusive; also: nearly all actives have a fitted effect of over 50% in size)
Summary of the method: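 Tet-on ROR gamma CHO cells were given compounds for 2 hr, then doxycycline hyclate at 1 uM final, and incubated 16 hr at 37 C. Viability was measured as ATP content by CellTiter-Glo luminescence.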

[9] = qHTS assay to identify small molecule agonists of the AP-1 signaling pathway - cell viability counter screen (AID 1159525); also: nearly all actives have a fitted effect of over 55% in size
Summary of the method: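 AP-1-bla ME-180 cells in Opti-MEM with 0.5% dialyzed FBS, compound exposure 5 h at 37 C in 15-point titration. Viability read in the same wells as ATP content by CellTiter-Glo luminescence, normalised to tetra-n-octylammonium bromide and DMSO controls.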

[10] = qHTS assay to identify small molecule agonists of the AP-1 signaling pathway (AID 1159526)
[11] = target: Peroxisome proliferator-activated receptor delta (Homo sapiens) (UniProt Q03181); experiment: qHTS assay to identify small molecule agonists of the peroxisome proliferator-activated receptor delta (PPARd) signaling pathway (AID 743212)
Chain of Peroxisome proliferator-activated receptor delta (Homo sapiens) (Q03181 whole entry, looked up): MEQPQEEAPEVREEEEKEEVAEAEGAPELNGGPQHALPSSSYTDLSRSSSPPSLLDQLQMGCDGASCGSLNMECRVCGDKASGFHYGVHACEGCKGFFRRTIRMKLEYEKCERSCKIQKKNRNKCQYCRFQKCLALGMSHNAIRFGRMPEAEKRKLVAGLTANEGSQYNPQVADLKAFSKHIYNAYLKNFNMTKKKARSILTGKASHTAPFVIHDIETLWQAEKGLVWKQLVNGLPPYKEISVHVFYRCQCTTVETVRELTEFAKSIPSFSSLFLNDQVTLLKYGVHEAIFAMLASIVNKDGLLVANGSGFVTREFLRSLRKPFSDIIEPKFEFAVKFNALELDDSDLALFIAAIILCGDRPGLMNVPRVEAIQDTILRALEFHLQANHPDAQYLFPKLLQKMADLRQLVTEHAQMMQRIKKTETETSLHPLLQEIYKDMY
Summary of the method: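 Quantitative high-throughput agonist screen in a HEK293H beta-lactamase reporter line under UAS control. Compounds in DMSO, at 37 C. Fluorescence read after 2 h with FRET substrate at room temperature.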

[12] = target: Peroxisome proliferator-activated receptor delta (Homo sapiens) (UniProt Q03181); experiment: qHTS assay to identify small molecule antagonists of the peroxisome proliferator-activated receptor delta (PPARd) signaling pathway (AID 743215; active = well fitted inhibition curve with a large enough effect in the signal ratio in the repeat runs, not every such curve was filed as active; the % refers to the signal ratio;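 also: cells stimulated with agonist L165041 at 300 nM final during compound exposure; series mostly up to about 62 µM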)
Summary of the method: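 Read-out is beta-lactamase FRET fluorescence, measured 2 h after substrate addition at room temperature. Beforehand, UAS-bla HEK293H cells carrying the PPARd reporter were exposed to compounds with L165041 at 300 nM final for 17 h at 37 C.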

[13] = target: Vitamin D3 receptor (Homo sapiens) (UniProt P11473); experiment: qHTS assay to identify small molecule agonists of the vitamin D receptor (VDR) signaling pathway (AID 743222)
Chain of Vitamin D3 receptor (Homo sapiens) (P11473 whole entry, looked up): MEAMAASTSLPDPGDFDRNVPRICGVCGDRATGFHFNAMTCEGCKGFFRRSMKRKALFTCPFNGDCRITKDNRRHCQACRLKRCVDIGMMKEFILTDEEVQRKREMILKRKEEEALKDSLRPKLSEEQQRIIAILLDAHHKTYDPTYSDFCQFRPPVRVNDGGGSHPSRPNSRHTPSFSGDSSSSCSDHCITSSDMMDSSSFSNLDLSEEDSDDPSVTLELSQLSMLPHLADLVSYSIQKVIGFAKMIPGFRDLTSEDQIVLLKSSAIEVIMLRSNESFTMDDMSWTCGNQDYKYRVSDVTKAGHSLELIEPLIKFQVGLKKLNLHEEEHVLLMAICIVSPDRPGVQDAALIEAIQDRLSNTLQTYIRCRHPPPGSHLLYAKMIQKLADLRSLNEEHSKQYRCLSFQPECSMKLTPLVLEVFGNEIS
Summary of the method: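 VDR-bla cells, 2,000/well; 4 h preincubation 37C; cpd (DMSO) 16 h; LiveBLAzer B/G substrate 2 h RT; fluorescence intensity read.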

[14] = target: Vitamin D3 receptor (Homo sapiens) (UniProt P11473); experiment: qHTS assay to identify small molecule antagonists of the vitamin D receptor (VDR) signaling pathway (AID 743223; active = well fitted inhibition curve with a large enough effect in the signal ratio in the repeat runs, not every such curve was filed as active; the % refers to the signal ratio)
Summary of the method: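 Beta-lactamase activity in VDR-bla cells is measured by FRET substrate fluorescence (2 h, room temperature) after cells spend 16 h at 37C with test compound and 3 nM final 1alpha,25-dihydroxyvitamin D3.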

[15] = qHTS assay to identify small molecule agonists of the vitamin D receptor (VDR) signaling pathway - cell viability counter screen (AID 743224; active = well fitted curve in the direction sought with a large enough effect in the repeat runs; an effect the other way counts as inactive or inconclusive)
Summary of the method: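 Luminescence from CellTiter-Glo, read after 30 min at room temperature, reports viability of VDR-bla cells treated with compounds for 16 h at 37C in the wells used for the beta-lactamase FRET read.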

[16] = qHTS assay to identify small molecule antagonists of the vitamin D receptor (VDR) signaling pathway - cell viability counter screen (AID 743225; active = well fitted curve in the direction sought with a large enough effect in the repeat runs; an effect the other way counts as inactive or inconclusive; also: nearly all actives have a fitted effect of over 50% in size)
Summary of the method: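 In this counter screen, VDR-bla HEK 293T cells receive test compound plus 3 nM final calcitriol for 16 h at 37C. Room-temperature steps of 2 h with the beta-lactamase substrate, then 30 min with CellTiter-Glo, precede the luminescence read.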

[17] = target: Retinoic acid receptor RXR-alpha (Homo sapiens) (UniProt P19793); experiment: qHTS assay to identify small molecule agonists of the RXR signaling pathway (AID 1159527); also: nearly all actives have a fitted effect of over 35% in size
Chain of Retinoic acid receptor RXR-alpha (Homo sapiens) (P19793 whole entry, looked up): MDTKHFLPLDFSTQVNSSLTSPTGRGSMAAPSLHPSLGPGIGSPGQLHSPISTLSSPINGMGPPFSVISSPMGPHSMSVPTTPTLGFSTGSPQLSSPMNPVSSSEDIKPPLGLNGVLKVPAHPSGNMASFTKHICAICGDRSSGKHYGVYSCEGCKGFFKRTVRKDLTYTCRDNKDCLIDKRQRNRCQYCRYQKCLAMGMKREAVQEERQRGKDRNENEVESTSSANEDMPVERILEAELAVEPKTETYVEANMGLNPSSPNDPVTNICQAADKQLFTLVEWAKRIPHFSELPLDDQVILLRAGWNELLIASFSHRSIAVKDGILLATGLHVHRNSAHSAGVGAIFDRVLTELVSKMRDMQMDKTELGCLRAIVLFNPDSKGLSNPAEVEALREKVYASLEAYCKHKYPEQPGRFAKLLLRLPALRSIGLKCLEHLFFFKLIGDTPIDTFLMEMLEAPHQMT
Summary of the method: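 Fluorescence ratio readout (460 vs 530 nm) from GeneBLAzer RXR-alpha HEK 293T cells after 16 hr compound treatment; cells seeded 5 hr beforehand in low-serum, charcoal-stripped medium.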

[18] = target: Bile acid receptor (Homo sapiens) (UniProt Q96RI1); experiment: qHTS assay to identify small molecule antagonists of the farnesoid-X-receptor (FXR) signaling pathway (AID 743217; active = well fitted inhibition curve with a large enough effect in the signal ratio in the repeat runs, not every such curve was filed as active; the % refers to the signal ratio)
Chain of Bile acid receptor (Homo sapiens) (Q96RI1 whole entry, looked up): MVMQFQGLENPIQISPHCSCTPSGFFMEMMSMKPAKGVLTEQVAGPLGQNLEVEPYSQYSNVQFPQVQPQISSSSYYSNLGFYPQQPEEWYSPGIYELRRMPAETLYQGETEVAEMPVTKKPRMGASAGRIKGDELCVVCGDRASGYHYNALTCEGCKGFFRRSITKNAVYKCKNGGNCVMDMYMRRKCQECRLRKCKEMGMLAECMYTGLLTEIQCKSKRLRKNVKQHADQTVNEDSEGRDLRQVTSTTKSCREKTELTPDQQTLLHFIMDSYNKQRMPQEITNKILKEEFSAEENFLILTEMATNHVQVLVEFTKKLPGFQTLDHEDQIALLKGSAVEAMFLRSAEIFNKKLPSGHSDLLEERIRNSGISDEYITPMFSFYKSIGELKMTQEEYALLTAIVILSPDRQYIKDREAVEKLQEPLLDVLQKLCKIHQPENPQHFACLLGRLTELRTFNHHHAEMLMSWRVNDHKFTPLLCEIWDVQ
Summary of the method: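 HEK 293T FXR-UAS-bla, 5000 cells/well; compound + CDCA 50 uM final; 16 h, 37 °C; B/G FRET substrate 2 h RT; fluorescence.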

[19] = target: Bile acid receptor (Homo sapiens) (UniProt Q96RI1); experiment: qHTS assay to identify small molecule agonists of the farnesoid-X-receptor (FXR) signaling pathway (AID 743220; active = well fitted activation curve with a large enough effect in the signal ratio in the repeat runs, not every such curve was filed as active; the % refers to the signal ratio)
Summary of the method: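 Beta-lactamase reporter under UAS control in GeneBLAzer FXR HEK 293T cells (5000/well) measured with LiveBLAzer FRET substrate after 2 h at room temperature. Compound exposure lasted 16 h at 37C.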

Measured: Potency

[Cl-].[Cl-].[Cl-].[Yb+3]
inactive: [1] | [2] | [3] | [4] | [5] | [6] | [7] | [8] | [9] | [10]

CCC1COC(Cn2cncn2)(c2ccc(Cl)cc2Cl)O1 (stereo not drawn)
not listed: [2] | [17] | [18] | [19]
inactive: all other assays above

CNC(C)(C)Cc1ccccc1
not listed: [1] | [2] | [18] | [19]
inactive: all other assays above

CNN
not listed: [1] | [11] | [12] | [13] | [14] | [18] | [19]
inactive: all other assays above

CCCCN(CCCC)C(=S)[S-].CCCCN(CCCC)C(=S)[S-].[Ni+2]
not listed: [11] | [12] | [16] | [18] | [19]
inactive: all other assays above

C=CCBr
not listed: [2] | [11] | [12] | [14] | [15]
inactive: all other assays above

O=C(CCCCl)c1ccc(F)cc1
not listed: [11] | [12] | [13] | [14] | [18] | [19]
inactive: all other assays above

CC(C)c1c(CN(C)C(C)Cc2ccccc2)n(C)n(-c2ccccc2)c1=O (stereo not drawn)
not listed: [2] | [3] | [12] | [14] | [15] | [17] | [18]
inactive: all other assays above

CCNc1nc(NC(C)C(C)C)nc(SC)n1 (stereo not drawn)
not listed: [1] | [3] | [13] | [14] | [18] | [19]
inactive: all other assays above

Source: PubChem BioAssay (Tox21)
